# Several values for one entry are separate records, joined by “and”; a condition that tells them apart may be missing. Equal entries are not always repeated. Results filed as inconclusive are left out. A call without a number means that no potency is given here. Some compounds were tested as several samples or in several runs, with calls that do not always agree. Activity calls are given as the source filed them. Unless noted, the call rests on the fitted dose curve; in most records, active means well fitted curve in the direction sought with a large enough effect in the repeat runs; inconclusive means weak or mixed curves; inactive means no such curve, though single readings can be large; an effect the other way counts as inactive or inconclusive.
# Assays:
# [1] = target: Nuclear receptor subfamily 1 group I member 2 (Homo sapiens) (UniProt O75469); test: Human pregnane X receptor (PXR) small molecule agonists, qHTS assay (AID 1346982); further: nearly all actives have a fitted effect of over 35% in size; further: potency means the concentration at half of the fitted maximal effect
# In short: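 PXR-Luc HepG2 cells (CYP3A4 promoter-driven luciferase) were seeded in medium with 5% charcoal-stripped FBS, left 5 hr at 37 C, then exposed to compounds in DMSO for 24 hr. Luminescence was read after ONE-Glo addition.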
# [2] = target: Nuclear receptor subfamily 1 group I member 2 (Homo sapiens) (UniProt O75469); test: CYP3A4 induction through human pregnane X receptor (PXR) by small molecules, qHTS assay (AID 1346984); further: nearly all actives have a fitted effect of over 40% in size
# In short: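 DPX-2 cells (HepG2 co-transfected with PXR and CYP3A4 promoter-luciferase) treated with compounds 24 h at 37C; luciferin-IPA CYP3A4 substrate 3uM final added for 3 h, then One-Glo; luminescence read. qHTS format.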
# [3] = target: Acetylcholinesterase (Homo sapiens) (UniProt P22303); test: Acetylcholinesterase (AChE) small molecule antagonists: colormetric cell-based qHTS assay (AID 1347395; calls by dose curve; further: nearly all actives have a fitted effect of over 30% in size; further: potency means the concentration at half of the fitted maximal effect)
# In short: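 SH-SY5Y cells, plated overnight at 37 C, were exposed to compounds for 30 min at 37 C and 5% CO2. Acetylthiocholine plus DTNB was then added, and thiocholine from endogenous AChE was quantified colorimetrically after 90 min at 37 C.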
# [4] = target: Acetylcholinesterase (Homo sapiens) (UniProt P22303); test: Acetylcholinesterase (AChE) small molecule antagonists: enzyme-based qHTS assay (AID 1347397; calls by dose curve; further: nearly all actives have a fitted effect of over 55% in size; further: potency means the concentration at half of the fitted maximal effect); conditions: Potency: AChE enzyme activity inhibition
# In short: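 rhAChE 50 mU/mL (dispensed) + cpd or DMSO, 30 min RT; add DTNB/acetylthiocholine cocktail, 10 min RT; colorimetric thiocholine readout. qHTS, 1536-well format.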
# [5] = target: Acetylcholinesterase (Homo sapiens) (UniProt P22303); test: Acetylcholinesterase (AChE) small molecule antagonists: fluorescence cell-based qHTS assay (AID 1347398; calls by dose curve; further: nearly all actives have a fitted effect of over 50% in size; further: potency means the concentration at half of the fitted maximal effect); conditions: Potency: AChE activity
# In short: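 Read-out is Thiolite Green fluorescence at Ex/Em = 490/520 nm, formed by reaction with thiocholine released when cellular AChE in SH-SY5Y cells hydrolyzes acetylthiocholine. Compounds were preincubated 30 min at 37 C before substrate.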
# [6] = target: Acetylcholinesterase (Homo sapiens) (UniProt P22303); test: Acetylcholinesterase (AChE) small molecule antagonists: enzyme-based qHTS assay with human liver microsomes (AID 1347399; calls by dose curve; further: nearly all actives have a fitted effect of over 60% in size; further: potency means the concentration at half of the fitted maximal effect); conditions: Potency: qHTS inhibition
# In short: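 Recombinant human AChE (50 mU/mL in the enzyme mix) and human liver microsomes (0.25 mg/mL final) were preincubated with compound and NADPH (0.25 mg/mL final) for 30 min at 37 C. Acetylthiocholine/DTNB was then added; thiocholine was read colorimetrically after 10 min at room temperature.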
# [7] = target: Voltage-gated inwardly rectifying potassium channel KCNH2 (Homo sapiens) (UniProt Q12809); test: Human Ether-a-go-go-Related Gene (hERG) channel small molecule antagonists: fluorescence cell-based qHTS assay (AID 1671200); further: nearly all actives have a fitted effect of over 50% in size; further: potency means the concentration at half of the fitted maximal effect
# In short: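 U2OS cells expressing the channel were plated at 1000 cells/well, incubated overnight at 37 C, then loaded with FluxOR II thallium-sensitive dye for 1 h at room temperature in the dark, with a further 10 min at room temperature before stimulation.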
# [8] = target: Cytochrome P450 2D6 (Homo sapiens) (UniProt P10635); test: Cytochrome P450 Family 2 Subfamily D Member 6 (CYP2D6) small molecule antagonists: luciferase reporter qHTS assay (AID 1671196); further: nearly all actives have a fitted effect of over 50% in size; further: potency means the concentration at half of the fitted maximal effect
# In short: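 CYP2D6 enzyme–substrate mix was held with compound for 10 min at room temperature, then NADPH regeneration solution was added and the reaction ran 1 h at room temperature. Luciferin product was detected by luminescence after 20 min with detection reagent.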
# [9] = target: Cytochrome P450 2C19 (Homo sapiens) (UniProt P33261); test: Cytochrome P450 Family 2 Subfamily C Member 19 (CYP2C19) small molecule antagonists: luciferase reporter qHTS assay (AID 1671197); further: nearly all actives have a fitted effect of over 65% in size; further: potency means the concentration at half of the fitted maximal effect
# In short: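 CYP2C19 P450-Glo, 1536-well qHTS. Cpd + enzyme/proluciferin substrate 10 min RT; + NADPH regen, 37C 1 h; stop with luciferin detection reagent, 20 min RT, luminescence (RLU). Pos ctrl ketoconazole.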
# [10] = target: Cytochrome P450 2C9 (Homo sapiens) (UniProt P11712); test: Cytochrome P450 Family 2 Subfamily C Member 9 (CYP2C9) small molecule antagonists: luciferase reporter qHTS assay (AID 1671198); further: nearly all actives have a fitted effect of over 50% in size; further: potency means the concentration at half of the fitted maximal effect
# In short: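 Enzyme-substrate mix preincubated with compound 10 min at room temperature; reaction started with NADPH regeneration solution, 1 h 37C. Luminescent luciferin product read after 20 min detection reagent.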
# [11] = target: Cytochrome P450 1A2 (Homo sapiens) (UniProt P05177); test: Cytochrome P450 Family 1 Subfamily A Member 2 (CYP1A2) small molecule antagonists: luciferase reporter qHTS assay (AID 1671199); further: nearly all actives have a fitted effect of over 50% in size; further: potency means the concentration at half of the fitted maximal effect
# In short: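 Human CYP1A2 activity measured with a P450-Glo proluciferin substrate; compounds in DMSO preincubated 10 min at room temperature with enzyme-substrate mix, then NADPH regeneration system added for 1 h. Luciferin detection reagent, 20 min, luminescence read.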
# [12] = target: Nuclear receptor subfamily 1 group I member 2 (Rattus norvegicus) (UniProt Q9R1A7); test: Rat pregnane X receptor (rPXR) activation by small molecules, qHTS assay (AID 1346983); conditions: rPXR luciferase reporter cells, One-Glo luminescence, 24 h; stronger effect = higher value; further: nearly all actives have a fitted effect of over 20% in size
# In short: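 Luminescent readout (One-Glo luciferase, 30 min room temperature) followed 24 hr compound treatment at 37 C of rPXR cells plated 2,000 per well and preincubated 5hr; qHTS format with compounds delivered in DMSO.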
# [13] = target: Nuclear receptor subfamily 1 group I member 2 (Homo sapiens) (UniProt O75469); test: Human pregnane X receptor (PXR) activation by small molecules, qHTS assay (AID 1346985); further: nearly all actives have a fitted effect of over 40% in size; further: potency means the concentration at half of the fitted maximal effect
# In short: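 DPX-2 cells (HepG2 co-transfected with a PXR response element and a CYP3A4-promoter luciferase construct) were seeded at 2,000 per well, rested 5 hr at 37C, then exposed to DMSO-dissolved compounds for 24 hr. Activation was read as luciferase luminescence.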
# [14] = target: Cytochrome P450 3A4 (Homo sapiens) (UniProt P08684); test: Cytochrome P450 Family 3 Subfamily A Member 4 (CYP3A4) small molecule antagonists: luciferase reporter qHTS assay (AID 1671201)
# In short: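 P450-Glo CYP3A4 system with proluciferin substrate; compounds preincubated 10 min RT with enzyme-substrate mix, then NADPH regeneration added for 1 h RT. Detection reagent 20 min, luminescence read as relative luminescence units.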
# Nuclear receptor subfamily 1 group I member 2 (Rattus norvegicus), sequence (Q9R1A7 whole entry, looked up): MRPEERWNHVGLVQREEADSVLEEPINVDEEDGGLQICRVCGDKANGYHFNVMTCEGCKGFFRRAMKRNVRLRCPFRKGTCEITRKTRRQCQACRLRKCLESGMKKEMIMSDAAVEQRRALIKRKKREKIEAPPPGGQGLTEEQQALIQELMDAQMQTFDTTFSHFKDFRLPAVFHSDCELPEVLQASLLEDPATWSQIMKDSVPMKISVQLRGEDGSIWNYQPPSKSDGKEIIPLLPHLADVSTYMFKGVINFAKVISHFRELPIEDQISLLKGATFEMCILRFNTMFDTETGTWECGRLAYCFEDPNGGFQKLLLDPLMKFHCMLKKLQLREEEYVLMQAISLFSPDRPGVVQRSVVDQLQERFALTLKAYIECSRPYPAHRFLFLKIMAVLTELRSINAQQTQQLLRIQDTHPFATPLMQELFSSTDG
# Cytochrome P450 2C9 (Homo sapiens), sequence (P11712 whole entry, looked up): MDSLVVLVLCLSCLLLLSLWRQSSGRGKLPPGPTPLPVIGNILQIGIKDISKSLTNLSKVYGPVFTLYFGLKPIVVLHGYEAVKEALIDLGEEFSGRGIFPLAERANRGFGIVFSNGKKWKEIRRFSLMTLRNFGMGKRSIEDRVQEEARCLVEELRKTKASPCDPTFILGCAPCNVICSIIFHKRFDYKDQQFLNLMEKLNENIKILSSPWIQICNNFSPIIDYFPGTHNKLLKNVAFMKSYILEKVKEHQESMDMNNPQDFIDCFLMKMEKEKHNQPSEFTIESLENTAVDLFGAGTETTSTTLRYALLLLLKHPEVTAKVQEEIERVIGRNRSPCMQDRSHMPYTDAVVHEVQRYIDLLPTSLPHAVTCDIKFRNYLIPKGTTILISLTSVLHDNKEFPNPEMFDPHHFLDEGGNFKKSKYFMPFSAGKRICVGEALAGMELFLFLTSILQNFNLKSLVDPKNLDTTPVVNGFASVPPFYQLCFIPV
# Acetylcholinesterase (Homo sapiens), sequence (P22303 whole entry, looked up): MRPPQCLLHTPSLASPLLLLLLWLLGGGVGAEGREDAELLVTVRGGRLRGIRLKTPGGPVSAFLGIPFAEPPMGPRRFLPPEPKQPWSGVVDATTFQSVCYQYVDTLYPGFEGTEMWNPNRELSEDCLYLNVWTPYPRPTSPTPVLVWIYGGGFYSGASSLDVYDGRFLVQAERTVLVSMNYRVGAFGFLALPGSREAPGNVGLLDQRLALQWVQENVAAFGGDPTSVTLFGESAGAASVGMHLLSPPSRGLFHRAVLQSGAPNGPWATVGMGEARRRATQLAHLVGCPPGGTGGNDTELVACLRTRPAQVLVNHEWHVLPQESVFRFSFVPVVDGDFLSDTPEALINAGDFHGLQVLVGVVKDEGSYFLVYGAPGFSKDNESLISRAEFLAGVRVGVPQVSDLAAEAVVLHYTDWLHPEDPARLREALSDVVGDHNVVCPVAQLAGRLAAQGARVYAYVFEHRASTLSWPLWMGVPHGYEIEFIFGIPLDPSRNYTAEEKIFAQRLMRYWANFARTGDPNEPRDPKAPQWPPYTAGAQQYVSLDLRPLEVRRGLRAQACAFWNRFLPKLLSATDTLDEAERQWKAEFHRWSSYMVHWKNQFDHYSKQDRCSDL
# Cytochrome P450 1A2 (Homo sapiens), sequence (P05177 whole entry, looked up): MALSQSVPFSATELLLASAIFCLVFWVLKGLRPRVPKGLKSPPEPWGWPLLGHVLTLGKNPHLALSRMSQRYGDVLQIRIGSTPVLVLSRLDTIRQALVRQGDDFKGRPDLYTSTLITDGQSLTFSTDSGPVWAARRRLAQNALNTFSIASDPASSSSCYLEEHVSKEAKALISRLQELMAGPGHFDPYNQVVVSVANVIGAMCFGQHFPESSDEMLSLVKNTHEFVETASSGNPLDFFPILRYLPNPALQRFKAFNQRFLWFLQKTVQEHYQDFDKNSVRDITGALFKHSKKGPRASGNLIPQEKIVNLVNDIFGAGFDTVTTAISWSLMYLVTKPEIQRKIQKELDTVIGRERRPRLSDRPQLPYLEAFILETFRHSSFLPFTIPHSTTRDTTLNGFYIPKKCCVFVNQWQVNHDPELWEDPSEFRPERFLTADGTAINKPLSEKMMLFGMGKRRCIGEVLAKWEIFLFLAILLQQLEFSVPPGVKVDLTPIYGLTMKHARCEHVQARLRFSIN
# Cytochrome P450 2C19 (Homo sapiens), sequence (P33261 whole entry, looked up): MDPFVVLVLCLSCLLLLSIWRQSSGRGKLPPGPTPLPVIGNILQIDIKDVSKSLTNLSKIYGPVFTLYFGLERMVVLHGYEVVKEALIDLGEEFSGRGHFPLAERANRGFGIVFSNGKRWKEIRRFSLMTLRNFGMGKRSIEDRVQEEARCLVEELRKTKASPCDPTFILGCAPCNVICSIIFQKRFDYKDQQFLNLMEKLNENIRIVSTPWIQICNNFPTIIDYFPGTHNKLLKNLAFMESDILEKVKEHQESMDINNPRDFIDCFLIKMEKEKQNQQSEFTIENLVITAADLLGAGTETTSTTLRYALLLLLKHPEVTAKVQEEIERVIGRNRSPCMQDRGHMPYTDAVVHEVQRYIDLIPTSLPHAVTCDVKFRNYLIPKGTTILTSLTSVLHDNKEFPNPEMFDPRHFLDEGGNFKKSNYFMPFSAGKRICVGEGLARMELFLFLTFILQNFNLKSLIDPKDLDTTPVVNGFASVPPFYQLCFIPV
# Voltage-gated inwardly rectifying potassium channel KCNH2 (Homo sapiens), sequence (Q12809 whole entry, looked up): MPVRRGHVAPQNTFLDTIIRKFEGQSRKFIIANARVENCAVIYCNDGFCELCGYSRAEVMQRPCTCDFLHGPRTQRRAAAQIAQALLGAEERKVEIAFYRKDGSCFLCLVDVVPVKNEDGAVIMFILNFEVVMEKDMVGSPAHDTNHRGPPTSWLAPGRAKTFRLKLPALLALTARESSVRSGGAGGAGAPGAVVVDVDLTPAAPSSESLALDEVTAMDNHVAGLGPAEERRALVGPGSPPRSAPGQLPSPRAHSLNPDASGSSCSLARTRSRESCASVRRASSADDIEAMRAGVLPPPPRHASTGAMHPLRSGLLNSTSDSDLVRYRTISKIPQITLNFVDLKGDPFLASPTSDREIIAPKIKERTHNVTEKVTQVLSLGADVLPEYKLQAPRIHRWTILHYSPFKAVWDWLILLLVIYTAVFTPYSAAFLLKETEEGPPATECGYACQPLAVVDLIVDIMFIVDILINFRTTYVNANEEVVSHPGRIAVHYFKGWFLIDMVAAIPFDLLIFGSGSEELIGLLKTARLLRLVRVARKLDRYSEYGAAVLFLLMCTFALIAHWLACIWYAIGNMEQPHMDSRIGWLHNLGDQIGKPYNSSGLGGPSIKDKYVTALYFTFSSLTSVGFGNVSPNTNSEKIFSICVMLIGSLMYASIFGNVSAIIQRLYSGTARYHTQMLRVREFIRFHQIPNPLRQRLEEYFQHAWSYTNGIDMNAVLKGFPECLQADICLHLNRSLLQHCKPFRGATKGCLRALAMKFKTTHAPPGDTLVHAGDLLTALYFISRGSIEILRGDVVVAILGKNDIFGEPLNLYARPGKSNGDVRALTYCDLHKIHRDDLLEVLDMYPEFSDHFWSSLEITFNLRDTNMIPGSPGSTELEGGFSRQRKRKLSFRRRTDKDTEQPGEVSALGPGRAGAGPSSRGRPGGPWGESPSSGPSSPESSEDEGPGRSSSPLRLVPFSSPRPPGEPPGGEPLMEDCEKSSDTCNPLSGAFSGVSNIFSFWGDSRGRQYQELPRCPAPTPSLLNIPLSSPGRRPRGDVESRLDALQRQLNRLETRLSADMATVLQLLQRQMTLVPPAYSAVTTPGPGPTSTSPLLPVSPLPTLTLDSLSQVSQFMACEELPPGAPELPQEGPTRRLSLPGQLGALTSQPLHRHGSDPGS
# Cytochrome P450 3A4 (Homo sapiens), sequence (P08684 whole entry, looked up): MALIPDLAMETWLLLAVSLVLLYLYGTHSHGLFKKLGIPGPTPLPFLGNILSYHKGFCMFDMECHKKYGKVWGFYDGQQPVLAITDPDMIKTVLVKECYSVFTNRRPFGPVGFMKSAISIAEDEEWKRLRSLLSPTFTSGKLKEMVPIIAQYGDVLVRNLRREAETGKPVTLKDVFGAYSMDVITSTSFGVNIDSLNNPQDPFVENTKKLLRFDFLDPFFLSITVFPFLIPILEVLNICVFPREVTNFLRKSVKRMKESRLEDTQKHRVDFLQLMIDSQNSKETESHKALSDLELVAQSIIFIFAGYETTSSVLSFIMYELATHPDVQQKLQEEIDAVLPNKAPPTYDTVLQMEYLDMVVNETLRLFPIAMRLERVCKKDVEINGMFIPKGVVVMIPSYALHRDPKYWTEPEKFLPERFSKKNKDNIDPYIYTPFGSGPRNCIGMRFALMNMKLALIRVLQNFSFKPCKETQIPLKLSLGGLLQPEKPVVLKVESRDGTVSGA
# Nuclear receptor subfamily 1 group I member 2 (Homo sapiens), sequence (O75469 whole entry, looked up): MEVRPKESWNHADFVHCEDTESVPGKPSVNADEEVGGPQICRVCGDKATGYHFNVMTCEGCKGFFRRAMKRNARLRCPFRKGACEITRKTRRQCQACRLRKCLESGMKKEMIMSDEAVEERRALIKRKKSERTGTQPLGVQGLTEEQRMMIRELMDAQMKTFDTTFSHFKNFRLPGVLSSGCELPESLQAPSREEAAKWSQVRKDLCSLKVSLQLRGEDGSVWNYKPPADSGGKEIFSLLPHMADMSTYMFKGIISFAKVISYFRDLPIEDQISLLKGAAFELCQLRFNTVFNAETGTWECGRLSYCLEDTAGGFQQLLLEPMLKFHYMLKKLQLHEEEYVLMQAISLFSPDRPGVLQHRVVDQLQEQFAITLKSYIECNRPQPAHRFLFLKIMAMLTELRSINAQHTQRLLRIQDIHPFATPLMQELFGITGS
Structure (SMILES),Potency [1],outcome [2],Potency [3],Potency [4],Potency [5],Potency [6],Potency [7],Potency [8],Potency [9],Potency [10],Potency [11],max activation [12],Potency [13],Potency [14]
C=CCOC(Cn1ccnc1)c1ccc(Cl)cc1Cl (stereo not given),48.7 µM (active) and 15.4 µM (active) and 11.9 µM (active),inactive,inactive,inactive,inactive,inactive,24.6 µM (active) and 21.9 µM (active) and 23.9 µM (active),–,–,–,–,–,–,–
CCCC[N+]1(C)CCCCC1,inactive,–,inactive,inactive,inactive,inactive,–,inactive,inactive,inactive,inactive,–,–,–
O=[N+]([O-])c1ccccc1O,inactive,–,inactive,inactive,inactive,inactive,–,31.6 µM (active) and inactive,inactive,inactive,–,–,–,–
O=C(O)C(Cl)Cl,inactive,inactive,inactive,inactive,inactive,inactive,–,29.1 µM (active) and inactive,inactive,inactive,inactive,-1.74% (inactive),inactive,inactive
O=c1[nH]c(=O)n(Cl)c(=O)n1Cl,inactive,inactive,inactive,inactive,inactive,inactive,–,inactive,56.4 µM (active) and inactive,inactive,inactive,0.0078% (inactive),inactive,–
C[C@]12CCC(=O)C=C1CC[C@@H]1[C@@H]2CC[C@]2(C)C(=O)CC[C@@H]12,53.5 µM (active) and inactive,inactive,inactive,inactive,inactive,inactive,inactive,inactive,8.79 µM (active) and 39.9 µM (active) and 30.9 µM (active),–,inactive,-1.07% (inactive),inactive,–
CC[N+]1(C)CCCC1,inactive,–,inactive and 22.4 µM (active),inactive,inactive,inactive,inactive and 21.9 µM (active),6.3 nM (active) and inactive,inactive and 31.8 µM (active),inactive,inactive,–,–,–
OCCOc1ccccc1,inactive,inactive,inactive,inactive,inactive,inactive,–,inactive,inactive,inactive,inactive,-2.05% (inactive),inactive,–
CCn1cc[n+](C)c1C,inactive,–,inactive,inactive,inactive,inactive,–,inactive,inactive,inactive,inactive,–,–,–
Cc1cc(-c2ccc(N)c(C)c2)ccc1N,53.7 µM (active) and 61.8 µM (active),–,inactive,inactive,inactive,inactive,–,3.21 µM (active) [middle of 4 runs],6.4 µM (active) [middle of 4 runs],15.9 µM (active) [middle of 4 runs],509 nM (active) [middle of 4 runs],–,–,–
CCCCCCCCCCCCOS(=O)(=O)O,inactive,inactive,inactive,inactive,inactive,inactive,–,inactive,78.5 µM (active) and inactive,78.5 µM (active) and 71 µM (active) and inactive,inactive,–,inactive,–
CCOP(=S)(OCC)Oc1ccc2c(C)c(Cl)c(=O)oc2c1,27.6 µM (active) and 19.3 µM (active) and 23.7 µM (active),inactive,22.7 µM (active) and 12.6 µM (active) and inactive,40.4 µM (active) and 71 µM (active) and inactive,12.8 µM (active) and 25.2 µM (active) and inactive,1.8 µM (active) and 633 nM (active) and inactive,–,5.08 µM (active) and 15.9 µM (active),321 nM (active) and 50.2 nM (active) and 3.89 µM (active),286 nM (active) and 63.3 nM (active) and 8.71 µM (active),2.86 µM (active) and 4.48 µM (active) and 13.8 µM (active),9.05% (inactive),14.1 µM (active),–
O=C(O)C(Cl)(Cl)Cl,inactive,inactive,inactive,inactive,inactive,inactive,inactive,inactive,20 µM (active),inactive,inactive and 35.6 µM (active),-1.14% (inactive),inactive,–
COP(=O)(OC)OC=C(Cl)Cl,inactive,inactive,–,inactive,inactive,inactive,–,inactive,inactive,inactive,inactive and 15.4 µM (active),0.647% (inactive),inactive,–
CCNc1nc(Cl)nc(NCC)n1,inactive,inactive,31.9 µM (active) and inactive,inactive,inactive,inactive,–,inactive,inactive,inactive,11.3 µM (active) and 12.6 µM (active),-2% (inactive),inactive,–
Nc1ccc(-c2ccc(N)cc2)cc1,30.3 µM (active) and 1.08 µM (active) and 34.4 µM (active),–,inactive,inactive,inactive,inactive,–,inactive,8.83 µM (active) and 39.6 µM (active) and 35.6 µM (active),35.2 µM (active) and 11.2 µM (active) and 25.2 µM (active),19.8 µM (active) and 14.1 µM (active) and 25.2 µM (active),–,–,–
CNC,inactive,–,inactive,inactive,inactive,inactive,–,inactive,inactive,inactive,inactive,–,–,–
CC(=O)[O][Hg][c]1ccccc1,inactive,inactive,inactive,inactive,62.7 µM (active) and 56.4 µM (active),inactive,13.7 µM (active) and 13.8 µM (active),353 nM (active) and 564 nM (active) and 1.74 µM (active),8.86 µM (active) and 8.94 µM (active) and 17.4 µM (active),3.96 µM (active) and 2.52 µM (active) and 4.36 µM (active),17.7 µM (active) and 22.4 µM (active) and 27.5 µM (active),-23.3% (inactive),10 µM (active),–
CCC[N+]1(C)CCCCC1,inactive,–,inactive,inactive,inactive,inactive,–,inactive,inactive,inactive,inactive,–,–,–
Oc1ccccc1-c1ccccc1,inactive and 31.4 µM (active),inactive,inactive,inactive,inactive,inactive,–,39.9 µM (active),39.9 µM (active) and 31.7 µM (active) and 23 µM (active),71 µM (active) and 35.6 µM (active) and 25.8 µM (active),23 µM (active) [middle of 4 runs],-1.27% (inactive),inactive,–
O=C(O)c1nc(Cl)ccc1Cl,inactive,–,inactive,inactive,inactive,inactive,–,inactive,inactive,inactive,inactive,–,–,–
COCC(=O)N(c1c(C)cccc1C)C(C)C(=O)OC (stereo not given),inactive,–,inactive,inactive,inactive,inactive,–,inactive,41 µM (active) and 39.8 µM (active) and inactive,70.9 µM (active) and inactive,inactive,0.174% (inactive),–,–
CCC(=O)C(CC(C)N(C)C)(c1ccccc1)c1ccccc1 (stereo not given),8.67 µM (active) and 60.7 µM (active),–,inactive,inactive,inactive,inactive,–,2.01 µM (active) and 996 nM (active) and 1.53 µM (active),inactive,inactive,inactive,–,–,–

# Reference: PubChem BioAssay (Tox21)
